# In all, about 39,000 compounds went through this assay and about 3,300 (8.5%) were called active. The entries come from a sample that favours actives as a whole.
# Tested on: HepG2
# Assay: cytotoxicity call (relative viability < 0.9)
# Settings: 10 µM
row,SMILES,cytotoxicity call
1,CCCNC(=O)Nc1ccc2c(c1)C(=O)N(C)C[C@@H](OC)[C@@H](C)CN(C(=O)C1CCOCC1)[C@@H](C)CO2,inactive
2,C[C@H](CO)N1C[C@H](C)[C@@H](CN(C)CC2CC2)OCCCC[C@H](C)Oc2ccc(NC(=O)Nc3cccc4ccccc34)cc2C1=O,inactive
3,C#CCN1[C@H](/C=C/C2CC2)[C@H](Cc2ccccc2)OC(=O)[C@@H]1Cc1ccc(-n2cc(COc3ccccc3/C=C(C)/C=C/C(=O)NO)nn2)cc1,active
4,COc1ccc(CN(C)C[C@H]2Oc3c(NC(=O)Nc4cccc5ccccc45)cccc3C(=O)N([C@H](C)CO)C[C@H]2C)cc1,inactive
5,COc1ccc(CN(C)C[C@@H]2OCCCC[C@H](C)Oc3ccc(NC(=O)Nc4ccc(F)cc4)cc3C(=O)N([C@H](C)CO)C[C@H]2C)cc1,inactive
6,Cc1ccc(S(=O)(=O)Nc2ccc3c(c2)C(=O)N([C@H](C)CO)C[C@H](C)[C@@H](CN(C)C(=O)Nc2ccc4c(c2)OCO4)OCCCC[C@H](C)O3)cc1,inactive
7,Cc1noc(C)c1S(=O)(=O)Nc1ccc2c(c1)C(=O)N([C@H](C)CO)C[C@H](C)[C@H](CN(C)Cc1ccc3c(c1)OCO3)O2,inactive
8,COc1ccc(NC(=O)Nc2ccc3c(c2)CC(=O)N([C@H](C)CO)C[C@H](C)[C@H](CN(C)Cc2ccc(C(F)(F)F)cc2)O3)cc1,active
9,C[C@H](CO)N1C[C@H](C)[C@H](CN(C)S(=O)(=O)c2ccc(F)cc2)Oc2ccc(NC(=O)c3ccncc3)cc2C1=O,inactive
10,C[C@@H]1CN([C@H](C)CO)C(=O)c2cc(NS(=O)(=O)c3cccs3)ccc2O[C@H]1CN(C)S(C)(=O)=O,inactive
11,O=C(c1cccs1)N1c2ccccc2Sc2ccccc21,inactive
12,C[C@@H]1CCCCO[C@@H](CN(C)S(=O)(=O)c2ccccc2)[C@@H](C)CN([C@@H](C)CO)C(=O)c2cc(NC(=O)Nc3cccc4ccccc34)ccc2O1,inactive
13,CNCCCN1c2ccccc2CCc2ccccc21.Cl,active
14,C[C@H]1CN([C@@H](C)CO)C(=O)Cc2cc(NC(=O)Nc3ccccc3)ccc2O[C@H]1CN(C)Cc1ccc(Cl)c(Cl)c1,active
15,COC(=O)C1=C(C)NC(C)=C(C(=O)OCCCN2CCC(c3ccccc3)(c3ccccc3)CC2)[C@@H]1c1cccc([N+](=O)[O-])c1,active
16,Cc1noc(C)c1S(=O)(=O)N(C)C[C@H]1Oc2ccc(NS(=O)(=O)c3ccc(Cl)cc3)cc2CC(=O)N([C@@H](C)CO)C[C@@H]1C,inactive

row,SMILES,cytotoxicity call
1,C[C@@H]1CN([C@@H](C)CO)C(=O)c2cc(NC(=O)Nc3ccc(F)cc3)ccc2O[C@@H](C)CCCCO[C@@H]1CN(C)CC1CCCCC1,active
2,C[C@H](CO)N1C[C@H](C)[C@@H](CN(C)S(=O)(=O)c2ccc(F)cc2)Oc2ccc(NS(=O)(=O)c3cn(C)cn3)cc2C1=O,inactive
3,O=C(Nc1cccc2ccccc12)c1ccc(C(F)(F)F)cc1,inactive
4,O=C(C[C@H]1C=C[C@H](NC(=O)Cc2ccccn2)[C@H](CO)O1)NCCc1ccncc1,inactive
5,C[C@H](CO)N1C[C@H](C)[C@H](CN(C)C(=O)NC2CCCCC2)Oc2ccc(NC(=O)Nc3cccc4ccccc34)cc2CC1=O,inactive
6,Cc1ccc(S(=O)(=O)NCC[C@H]2CC[C@@H](NS(=O)(=O)c3ccccc3Cl)[C@@H](CO)O2)cc1,inactive
7,Cn1cc(CN2CCC(C(=O)N[C@@H](c3ccc(F)cc3)c3ccc4ccccc4n3)CC2)c2ccccc21,active
8,C[C@H](CO)N1C[C@H](C)[C@@H](CN(C)Cc2ccc(Oc3ccccc3)cc2)Oc2ccc(NC(=O)Nc3ccc(C(F)(F)F)cc3)cc2C1=O,inactive
9,CCC(=O)c1ccc(Cl)s1,inactive
10,O=C(OC1Cc2c(O)cc(O)cc2OC1c1ccc(O)c(O)c1)c1cc(O)c(O)c(O)c1 (stereo not given),inactive
11,C[C@H](O)C#Cc1ccc2c(c1)O[C@@H](CN(C)C(=O)CN(C)C)[C@H](C)CN([C@H](C)CO)S2(=O)=O,inactive
12,COc1ccc(NC(=O)Nc2ccc3c(c2)C(=O)N([C@@H](C)CO)C[C@H](C)[C@@H](CN(C)Cc2ccc(Oc4ccccc4)cc2)O3)cc1,inactive
13,C[C@@H]1CN([C@@H](C)CO)C(=O)Cc2cc(NC(=O)CCC(F)(F)F)ccc2O[C@@H]1CN(C)Cc1ccc(-c2ccccc2)cc1,inactive
14,Cc1noc(C)c1NC(=O)N(C)C[C@H]1Oc2ncc(C#CCC(C)C)cc2C(=O)N([C@@H](C)CO)C[C@@H]1C,inactive
15,O=c1oc2ccccc2c(O)c1Cc1c(O)c2ccccc2oc1=O,inactive
16,C[C@H](CO)N1C[C@H](C)[C@H](CN(C)Cc2ccc(-c3ccccc3)cc2)Oc2ccc(NC(=O)CCCCCC(=O)Nc3ccccc3N)cc2C1=O,active
